In PubChem BioAssay (NCI) one finds growth data, which are given here for eight compounds.

Structures are written as SMILES. Compounds without any hit were thinned out: in the full panel of roughly 83,000, 20% have a hit.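 Cell lines were cultured in 96-well plates, exposed to a single compound concentration, and assessed for percent growth 48 hours later.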 Activity calls are given as the source filed them. Rule for the calls: active = growth percent below 10; inactive = the rest.

Some test systems named below: SR leukemia; RPMI-8226 leukemia; OVCAR-8 ovarian; OVCAR-5 ovarian; OVCAR-4 ovarian; SK-OV-3 ovarian; IGROV1 ovarian; OVCAR-3 ovarian; HS 578T breast; NCI/ADR-RES ovarian; T-47D breast; BT-549 breast; MDA-MB-435 melanoma; SW-620 colon; MCF7 breast; HCT-116 colon; HCC-2998 colon; KM12 colon.
Holding throughout (test): NCI-60 one-dose screen, 48 h (100 = growth as untreated, 0 = no growth, -100 = all killed)
Common to all, as to conditions: 10 µM unless noted

Take `CCN1CCN(Cc2cn(-c3ccc(S(N)(=O)=O)cc3)nn2)CC1`: the growth in the experiment with SR leukemia was 102% (inactive); in the experiment with RPMI-8226 leukemia, 109% (inactive); in the experiment on OVCAR-8 ovarian, 102% (inactive); with OVCAR-5 ovarian, 108% (inactive); in the experiment with OVCAR-4 ovarian it was 108% (inactive); with SK-OV-3 ovarian, 105% (inactive). Moreover, the growth is 107% (inactive) in the experiment with IGROV1 ovarian; 112% (inactive) with OVCAR-3 ovarian; 102% (inactive) in the experiment on HS 578T breast; 111% (inactive) with NCI/ADR-RES ovarian; 105% (inactive) with T-47D breast; 130% (inactive) in the experiment on BT-549 breast. In addition, the growth was 107% (inactive) with MDA-MB-435 melanoma; 106% (inactive) in the experiment with SW-620 colon; 97.4% (inactive) in the experiment with MCF7 breast; 103% (inactive) with HCT-116 colon; 106% (inactive) in the experiment with HCC-2998 colon; 104% (inactive) with KM12 colon.

On to `Cc1nn(-c2ccccc2)c2ncnc(N/N=C/c3ccccc3)c12`, for which the growth with SR leukemia was 98.1% (inactive); in the experiment on RPMI-8226 leukemia, 105% (inactive); in the experiment with OVCAR-8 ovarian it was 96.7% (inactive); with OVCAR-5 ovarian, 97.5% (inactive); with OVCAR-4 ovarian, 80.4% (inactive); with SK-OV-3 ovarian it was 102% (inactive). Moreover, the growth in the experiment with IGROV1 ovarian was 81.9% (inactive); in the experiment on OVCAR-3 ovarian, 83.5% (inactive); in the experiment on HS 578T breast it was 103% (inactive); in the experiment with NCI/ADR-RES ovarian, 93% (inactive); in the experiment on T-47D breast, 75% (inactive); in the experiment with BT-549 breast, 97.4% (inactive). Further, the growth in the experiment with MDA-MB-435 melanoma was 96.9% (inactive); in the experiment with SW-620 colon it was 107% (inactive); with MCF7 breast it was 80.4% (inactive); with HCT-116 colon it was 98.1% (inactive); in the experiment on HCC-2998 colon, 115% (inactive); with KM12 colon, 80.9% (inactive).

Regarding `N=c1c2cc(-c3ccccc3)oc2ncn1/N=C/c1ccc(Br)cc1`, the growth in the experiment with SR leukemia was 30.1% (inactive); in the experiment with RPMI-8226 leukemia it was 92.4% (inactive); with OVCAR-8 ovarian it was 80.7% (inactive); in the experiment on OVCAR-5 ovarian, 49.3% (inactive); with OVCAR-4 ovarian, 19.7% (inactive); in the experiment with SK-OV-3 ovarian, 101% (inactive). The growth was 42.8% (inactive) in the experiment with IGROV1 ovarian; -7.71% (active) in the experiment on OVCAR-3 ovarian; 79.1% (inactive) in the experiment on HS 578T breast; 22.3% (inactive) in the experiment with NCI/ADR-RES ovarian; 79.6% (inactive) in the experiment on T-47D breast; 101% (inactive) with BT-549 breast. Besides, the growth is 61.6% (inactive) in the experiment with MDA-MB-435 melanoma; 31% (inactive) with SW-620 colon; 65.6% (inactive) with MCF7 breast; 50.7% (inactive) in the experiment on HCT-116 colon; 100% (inactive) in the experiment on HCC-2998 colon; 23.9% (inactive) in the experiment on KM12 colon.

Consider `C=CC(=O)N1CCC=C(c2cc3c(N[C@H](C)c4ccccc4)ncnc3[nH]2)C1`, for which the growth in the experiment on SR leukemia was 32.9% (inactive); in the experiment on RPMI-8226 leukemia it was 41.8% (inactive); with OVCAR-8 ovarian it was 66.4% (inactive); with OVCAR-5 ovarian it was 49.8% (inactive); in the experiment on OVCAR-4 ovarian it was 45.4% (inactive); in the experiment on SK-OV-3 ovarian, -6.72% (active). Besides, the growth in the experiment on IGROV1 ovarian is 14.5% (inactive); in the experiment with OVCAR-3 ovarian it was 56.2% (inactive); in the experiment on HS 578T breast it was 69% (inactive); in the experiment on NCI/ADR-RES ovarian it was 73.7% (inactive); with T-47D breast, 29.7% (inactive); in the experiment on BT-549 breast, 89.8% (inactive). For the same compound, the growth in the experiment with MDA-MB-435 melanoma is 74.5% (inactive); with SW-620 colon it was 91.7% (inactive); in the experiment on MCF7 breast, 49.5% (inactive); in the experiment on HCT-116 colon, 71.8% (inactive); with HCC-2998 colon, 93.8% (inactive); in the experiment with KM12 colon it was 90.5% (inactive).

Consider `NC(=O)c1cccc(-n2ccc3cc(NC(=O)Nc4ccc(N5CCOCC5)c(C(F)(F)F)c4)ccc32)n1`, for which the growth is -23.5% (active) in the experiment on SR leukemia; -30.7% (active) in the experiment on RPMI-8226 leukemia; 11.6% (inactive) in the experiment with OVCAR-8 ovarian; 28% (inactive) in the experiment on OVCAR-5 ovarian; 3.71% (active) in the experiment on OVCAR-4 ovarian; 19.8% (inactive) in the experiment with SK-OV-3 ovarian. In addition, the growth in the experiment with IGROV1 ovarian was 13.8% (inactive); in the experiment with OVCAR-3 ovarian it was 7.68% (active); in the experiment with HS 578T breast it was -21.8% (active); in the experiment on NCI/ADR-RES ovarian, 15.9% (inactive); with T-47D breast, 1.29% (active); with BT-549 breast it was -14.8% (active). The growth in the experiment with MDA-MB-435 melanoma is 10.5% (inactive); in the experiment on SW-620 colon, 4.98% (active); in the experiment on MCF7 breast it was 8.81% (active); in the experiment on HCT-116 colon it was 0.168% (active); with HCC-2998 colon it was 31.3% (inactive); in the experiment on KM12 colon, -15.7% (active).

As for `COc1cc(/C=C/C(=O)c2ccc(NC(=O)CSc3nnc(-c4ccc(-c5nc6ccc(Cl)cc6[nH]5)cc4)o3)cc2)cc(OC)c1OC`, the growth in the experiment on SR leukemia was 48.4% (inactive); in the experiment with RPMI-8226 leukemia, 108% (inactive); in the experiment on OVCAR-8 ovarian it was 98% (inactive); with OVCAR-5 ovarian, 91.3% (inactive); with OVCAR-4 ovarian, 102% (inactive); in the experiment with SK-OV-3 ovarian, 99% (inactive). The growth is 88.3% (inactive) with IGROV1 ovarian; 84.1% (inactive) in the experiment on OVCAR-3 ovarian; 90.9% (inactive) in the experiment on HS 578T breast; 84.3% (inactive) in the experiment with NCI/ADR-RES ovarian; 106% (inactive) in the experiment on T-47D breast; 85.6% (inactive) in the experiment on BT-549 breast. For the same compound, the growth in the experiment with MDA-MB-435 melanoma is 24.1% (inactive); with SW-620 colon it was 87.4% (inactive); in the experiment on MCF7 breast it was 91.8% (inactive); in the experiment with HCT-116 colon, 90.5% (inactive); in the experiment with HCC-2998 colon, 96.3% (inactive); with KM12 colon, 80.6% (inactive).

With `Cn1ccnc1C(=O)/C=C/c1ccc(NC(=O)c2ccc(F)cc2)cc1`, the growth in the experiment on SR leukemia is 8.3% (active); with RPMI-8226 leukemia it was 10.6% (inactive); with OVCAR-8 ovarian, 65% (inactive); in the experiment on OVCAR-5 ovarian it was 41.2% (inactive); with OVCAR-4 ovarian it was 37.1% (inactive); in the experiment with SK-OV-3 ovarian it was 67.2% (inactive). For the same compound, the growth with IGROV1 ovarian is 34.7% (inactive); in the experiment on OVCAR-3 ovarian, 17.9% (inactive); in the experiment with HS 578T breast, 54.4% (inactive); in the experiment with NCI/ADR-RES ovarian, 27.5% (inactive); with T-47D breast it was 22.5% (inactive); in the experiment on BT-549 breast it was 69.4% (inactive). Besides, the growth was 43.1% (inactive) in the experiment with MDA-MB-435 melanoma; 14.8% (inactive) in the experiment on SW-620 colon; 18% (inactive) in the experiment on MCF7 breast; 8.87% (active) with HCT-116 colon; 39.5% (inactive) in the experiment with HCC-2998 colon; 24.8% (inactive) in the experiment with KM12 colon.

On to `Cc1ccc(-n2cc(/C=C/C(=O)c3ccc(O)cc3)c(-c3ccc(S(C)(=O)=O)cc3)n2)cc1`, for which the growth is 55.1% (inactive) in the experiment with SR leukemia; 47.9% (inactive) in the experiment on RPMI-8226 leukemia; 87.5% (inactive) in the experiment with OVCAR-8 ovarian; 95.7% (inactive) in the experiment with OVCAR-5 ovarian; 98.7% (inactive) with OVCAR-4 ovarian; 94.9% (inactive) with SK-OV-3 ovarian. Further, the growth was 47.7% (inactive) in the experiment with IGROV1 ovarian; 22.7% (inactive) in the experiment with OVCAR-3 ovarian; 96.2% (inactive) in the experiment on HS 578T breast; 33.6% (inactive) in the experiment on NCI/ADR-RES ovarian; 73.5% (inactive) in the experiment on T-47D breast; 70.9% (inactive) in the experiment with BT-549 breast. Moreover, the growth in the experiment with MDA-MB-435 melanoma is 1.81% (active); in the experiment with SW-620 colon, 34% (inactive); in the experiment with MCF7 breast, 24.8% (inactive); in the experiment on HCT-116 colon, 26.6% (inactive); in the experiment on HCC-2998 colon, 104% (inactive); in the experiment on KM12 colon, 38.3% (inactive).
